These results are taken from PubChem BioAssay (Tox21).

Molecules are shown by their SMILES. A number with no mark means an inactive call. Results filed as inconclusive are left out. Calls of active or inactive are those of the source. Unless noted, calls follow the shape of the dose curve; as a rule, active = well fitted curve in the direction sought with a large enough effect in the repeat runs; inconclusive = weak or mixed curves; inactive = no such curve, though single readings can be large; an effect the other way counts as inactive or inconclusive.

Assay [1] can be described thus: qHTS assay to identify small molecule antagonists of the estrogen related receptor (ERR) signaling pathway from Tox21 library - cell viability counter screen (AID 1224834). Also: nearly all actives have a fitted effect of over 30% in size. An outline of the steps: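 Viability readout (CellTiter-Fluor fluorescence, 30 min at 37 C) multiplexed with the ERR assay; cells treated 17.5 h at 37 C with compounds delivered in DMSO.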
Background: Quantitative high-throughput screening tests each substance at several concentrations.

Assay [2] has as its target Luciferin 4-monooxygenase (Photinus pyralis) (UniProt P08659). As to the kind of experiment: qHTS assay to identify small molecule inhibitors of firefly luciferase (AID 1224835). Also: series mostly up to about 120 µM; nearly all actives have a fitted effect of over 25% in size. The gist of the method: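 Quantitative HTS format; KM concentrations of both substrates. Purified P. pyralis FLuc activity quantified from luminescence images.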
Assay [3] in a line: qHTS assay to identify small molecule agonists of the constitutive androstane receptor (CAR) signaling pathway - cell viability counter screen (AID 1224836). Also: series mostly up to about 92 µM; nearly all actives have a fitted effect of over 45% in size. An outline of the steps: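 HepG2 cells stably carrying hCAR and a CYP2B6-2.2kb reporter were plated 4 h, then given compounds at 15 concentrations plus PK11195 (final 0.75 uM). After 23 h at 37 C, viability was read by CellTiter-Fluor fluorescence.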

Assay [4] is described as follows: qHTS assay to identify small molecule antagonists of the constitutive androstane receptor (CAR) signaling pathway - cell viability counter screen (AID 1224837). Also: series mostly up to about 92 µM; nearly all actives have a fitted effect of over 45% in size. An outline of the steps:
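Fluorescence from CellTiter-Fluor served as the viability signal. Human hepatoma HepG2 cells stably bearing hCAR and CYP2B6-2.2kb received compound plus CITCO (50 nM final) for 23 hr.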

Assay [5] has as its target Nuclear receptor subfamily 1 group I member 3 (Homo sapiens) (UniProt Q14994). As to the kind of experiment: qHTS assay to identify small molecule antagonists of the constitutive androstane receptor (CAR) signaling pathway (AID 1224838). Also: nearly all actives have a fitted effect of over 40% in size. An outline of the steps: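 Quantitative HTS in double-stable HepG2-CYP2B6-hCAR cells. After 4 h plating, cells get compound (15 concentrations) and CITCO at 50 nM final, incubate 24 h at 37 C, then ONE-Glo luminescence is read.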

Assay [6] has the same target. As to the kind of experiment: qHTS assay to identify small molecule agonists of the constitutive androstane receptor (CAR) signaling pathway (AID 1224839). Also: series mostly up to about 92 µM; nearly all actives have a fitted effect of over 15% in size. An outline of the steps: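 HepG2 cells stably expressing hCAR and a CYP2B6-2.2kb luciferase reporter were treated with compounds at 15 concentrations plus 0.75 uM PK11195 (final) for 24 h at 37 C; luminescence was read after ONE-Glo addition.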

Assay [7] concerns the target Thyrotropin receptor (Homo sapiens) (UniProt P16473). As to the kind of experiment: qHTS assay to identify small molecule agonists of the thyroid stimulating hormone receptor (TSHR) signaling pathway (AID 1224843; calls by dose curve; also: nearly all actives have a fitted effect of over 45% in size). The gist of the method:
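Cell line HEK293 with TSHR; density 800/well. Exposure 30 min RT. Readout HTRF cAMP (cAMP-d2/anti-cAMP-cryptate), 1 h RT before reading.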

Assay [8] is described as follows: qHTS assay to identify small molecule agonists of the hypoxia (HIF-1) signaling pathway - cell viability counter screen (AID 1224844; calls by dose curve; also: nearly all actives have a fitted effect of over 50% in size). An outline of the steps:
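Luminescent ATP content (CellTiter-Glo, 30 min, room temperature) served as the viability measure in HRE-bla ME-180 cells exposed to compounds for 17 hrs in low-serum medium (0.5% dialyzed FBS).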

Assay [9] in a line: qHTS assay to identify small molecule agonists of H2AX (AID 1224845; active = well fitted activation curve with a large enough effect in the signal ratio in the repeat runs, not every such curve was filed as active; the % refers to the signal ratio; also: potency is read from the fitted curve at half-maximal effect). An outline of the steps: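 Wild-type CHO-K1 cells plated overnight, then exposed 3 hr at 37C to compounds at 15 concentrations (0.76% DMSO). Lysed, then HTRF anti-pH2AX(S139)-cryptate/anti-H2AX-d2 detection after 24 hr at room temperature; emissions 665 and 620 nm.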
A short description of assay [10]: qHTS assay to identify small molecule agonists of the hypoxia (HIF-1) signaling pathway (AID 1224846; active = well fitted activation curve with a large enough effect in the signal ratio in the repeat runs, not every such curve was filed as active; the % refers to the signal ratio). The gist of the method: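 Measured by blue/green FRET after loading CCF4-AM: beta-lactamase expressed from a hypoxia response element in ME-180 cells. Test agents were delivered in DMSO and left 17 hrs; cells had been plated 5 hrs earlier in low-serum (0.5% dialyzed FBS) medium.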

Assay [11] can be described thus: qHTS assay to identify small molecule agonists of H2AX - cell viability counter screen (AID 1224847; calls by dose curve; also: top concentration of the series differs between compounds; nearly all actives have a fitted effect of over 30% in size). The gist of the method:
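Wild-type CHO-K1 cells (10% FBS medium) were plated overnight at 37C, exposed to compounds at 15 concentrations for 3 hr at 37C (0.76% DMSO final), and viability was read as CellTiter-Glo luminescence after 30 min at room temperature.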

The nature of assay [12]: qHTS RealTime-Glo MT Cell Viability Assay in HepG2 cells - 24 hour (AID 1224867). Also: nearly all actives have a fitted effect of over 50% in size. The gist of the method:
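Compound treatment began 5 h after plating HepG2 cells (600/well) with NanoLuc luciferase and prosubstrate. Plates stayed at 37 C for 40 h; luminescence was captured at six time points, 0 h through 40 h.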

Assay [13] can be described thus: qHTS RealTime-Glo MT Cell Viability Assay in HEK293 cells - 32 hour (AID 1224868). Also: top concentration of the series differs between compounds; nearly all actives have a fitted effect of over 50% in size. An outline of the steps: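 Quantitative high-throughput screen of the Tox21 10K library in HEK293: cells and RealTime-Glo reagents plated together, compound added at 5 h, luminescence monitored through 40 h at 37 C.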
The nature of assay [14]: A CellTox Green Cytotoxicity Assay to monitor cytotoxicity in HEK293 cells - 0 hour (AID 1224869). Also: nearly all actives have a fitted effect of over 50% in size. The gist of the method:
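Each value comes from one timepoint of a single continuous run in which HEK293 cells with CellTox Green were exposed to compound for up to 40 h at 37 C, dye fluorescence rising with cell death.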

A short description of assay [15]: qHTS assay to identify small molecule antagonists of the estrogen related receptor signaling pathway with the pleiotropic PPARgamma coactivator (PGC) from Tox21 10K library - cell viability counter screen (AID 1224840; active = well fitted cell-killing curve with a large enough effect in the repeat runs, not every such curve was filed as active; also: nearly all actives have a fitted effect of over 40% in size). An outline of the steps:
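Compounds in DMSO, alongside positive and negative controls, were pinned onto PGC/ERR cells (2,000 per well). Exposure lasted 17.5 hours at 37 C, followed by a 30-minute CellTiter-Fluor incubation and fluorescence reading.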

Thyrotropin receptor (Homo sapiens), sequence (P16473 whole entry, looked up): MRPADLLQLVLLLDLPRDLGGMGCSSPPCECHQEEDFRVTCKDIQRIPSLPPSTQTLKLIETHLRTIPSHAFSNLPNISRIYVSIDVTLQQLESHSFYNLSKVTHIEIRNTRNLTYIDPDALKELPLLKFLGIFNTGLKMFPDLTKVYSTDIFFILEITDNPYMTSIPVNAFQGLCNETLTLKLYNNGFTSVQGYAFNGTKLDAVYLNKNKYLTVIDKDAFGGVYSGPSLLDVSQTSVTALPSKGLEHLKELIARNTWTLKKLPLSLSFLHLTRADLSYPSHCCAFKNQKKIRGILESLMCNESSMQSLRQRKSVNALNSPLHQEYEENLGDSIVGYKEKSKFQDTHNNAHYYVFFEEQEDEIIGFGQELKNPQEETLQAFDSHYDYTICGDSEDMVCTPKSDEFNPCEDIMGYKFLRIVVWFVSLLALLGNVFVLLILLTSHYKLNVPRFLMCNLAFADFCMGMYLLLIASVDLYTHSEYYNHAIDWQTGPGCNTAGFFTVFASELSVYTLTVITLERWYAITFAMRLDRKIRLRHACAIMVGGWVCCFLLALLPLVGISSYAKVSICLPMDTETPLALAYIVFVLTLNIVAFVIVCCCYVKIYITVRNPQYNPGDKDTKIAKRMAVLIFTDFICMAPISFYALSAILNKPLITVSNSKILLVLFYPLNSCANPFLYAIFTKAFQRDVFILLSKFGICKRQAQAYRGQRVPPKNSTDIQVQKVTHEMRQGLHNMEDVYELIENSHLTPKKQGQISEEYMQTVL
Nuclear receptor subfamily 1 group I member 3 (Homo sapiens), sequence (Q14994 whole entry, looked up): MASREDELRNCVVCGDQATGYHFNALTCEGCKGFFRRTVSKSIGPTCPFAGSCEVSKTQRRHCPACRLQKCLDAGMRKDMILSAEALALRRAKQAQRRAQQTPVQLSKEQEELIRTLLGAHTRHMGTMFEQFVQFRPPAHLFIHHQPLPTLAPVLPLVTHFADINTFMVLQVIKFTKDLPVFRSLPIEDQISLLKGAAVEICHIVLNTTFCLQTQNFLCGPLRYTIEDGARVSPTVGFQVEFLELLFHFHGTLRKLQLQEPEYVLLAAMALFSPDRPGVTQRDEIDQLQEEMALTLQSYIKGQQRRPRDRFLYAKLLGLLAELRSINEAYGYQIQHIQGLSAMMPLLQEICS
Luciferin 4-monooxygenase (Photinus pyralis), sequence (P08659 whole entry, looked up): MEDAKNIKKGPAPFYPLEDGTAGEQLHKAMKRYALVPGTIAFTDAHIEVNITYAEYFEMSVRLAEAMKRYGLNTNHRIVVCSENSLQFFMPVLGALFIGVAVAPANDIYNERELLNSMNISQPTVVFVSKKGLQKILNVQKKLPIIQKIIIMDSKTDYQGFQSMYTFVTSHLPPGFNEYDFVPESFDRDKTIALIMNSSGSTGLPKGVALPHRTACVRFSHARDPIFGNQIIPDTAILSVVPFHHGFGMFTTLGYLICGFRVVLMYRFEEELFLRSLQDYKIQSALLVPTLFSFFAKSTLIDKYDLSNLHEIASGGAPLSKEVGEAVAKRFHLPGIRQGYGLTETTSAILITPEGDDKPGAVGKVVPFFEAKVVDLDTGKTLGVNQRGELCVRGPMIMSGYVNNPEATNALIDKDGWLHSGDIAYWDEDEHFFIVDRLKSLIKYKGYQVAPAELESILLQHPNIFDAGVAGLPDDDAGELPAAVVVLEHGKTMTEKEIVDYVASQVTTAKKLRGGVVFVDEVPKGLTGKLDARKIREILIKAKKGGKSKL

Turning to `O=C(O)CNC(=O)c1ccccc1I`, the Potency result in [1], in [2], in [3], in assay [4], in [5] and in [6] was “inactive” throughout. The Potency result in assay [7], in [8], in assay [9], in assay [11], in assay [12] and in assay [13] was “inactive” each time. In addition, in [14], the Potency entry was “inactive”. The result in assay [10] was inactive.

Consider `Cc1cn([C@H]2C[C@H](F)[C@@H](CO)O2)c(=O)[nH]c1=O`, for which the Potency result in assay [1], in assay [2], in assay [3], in assay [4], in [5] and in assay [6] was “inactive” in each case. Also, the Potency entry in assay [7], in assay [8], in assay [11], in [12] and in [14] was “inactive” each time. In addition, the Potency in assay [9] was 43.8 nM (active). The compound was classed as inactive in assay [10].

On to `CC1CCCC(=O)C1=O` (stereo not drawn), for which the Potency entry in assay [1], in [2], in assay [3], in assay [4], in assay [5] and in assay [6] was “inactive” throughout. The Potency entry in [15], in [8], in assay [9], in [11], in [12] and in assay [13] was “inactive” in each case. Further, the Potency result in [14] is “inactive”. Also, the outcome in assay [10] was inactive.

Turning to `Cc1ccc(N(CCO)CCO)cc1`, the Potency result in [1], in assay [2], in [3], in assay [4], in assay [5] and in [6] was “inactive” each time. Also, the Potency result in [15], in [7], in assay [9], in assay [11], in assay [12] and in assay [13] was “inactive” each time. Besides, in [14], the Potency entry is “inactive”. The call in assay [10] was inactive.

For `CCc1ccc(C)cc1`, the Potency entry in assay [1], in assay [2], in assay [3], in [4], in assay [5] and in assay [6] was “inactive” each time. Also, the Potency result in [15], in [9], in [11], in assay [12], in assay [13] and in [14] was “inactive” each time. The compound was classed as inactive in [10].

As to `CC(=O)OCC(=O)[C@@]1(OC(C)=O)[C@@H](C)C[C@H]2[C@@H]3C[C@H](F)C4=CC(=O)C=C[C@]4(C)[C@@]3(F)[C@@H](O)C[C@@]21C`, the Potency result in assay [1], in assay [2], in assay [3], in [4], in assay [5] and in [6] was “inactive” throughout. Further, the Potency result in [15], in assay [9], in assay [11], in [12] and in assay [14] was “inactive” in each case.

`CC(C)N(C)C`: the Potency result in assay [1], in assay [2], in assay [3], in [4], in [5] and in assay [6] was “inactive” throughout. Besides, the Potency result in [7], in assay [8], in assay [11], in assay [12] and in assay [14] was “inactive” each time. For the same compound, in [10], the compound was classed as inactive.

As for `COc1ccc(CCN(C)CCCN2CCc3cc(OC)c(OC)cc3CC2=O)cc1OC`, the Potency result in assay [1], in [2], in [3], in assay [4], in [5] and in assay [6] was “inactive” each time. Also, the Potency result in assay [8], in [11], in [12], in assay [13] and in [14] was “inactive” each time. In addition, the outcome in assay [10] was inactive.
